# In all, about 96,000 compounds went through this assay and about 20,000 (21%) were called active.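 How the source made its calls: active means CYP2C19 inhibition above a set limit at 5 µM in the primary screen (cut at about 50% in these data); inactive means the rest.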 These entries were drawn from the full list.
# Biological target: Cytochrome P450 2C19 (Homo sapiens) (UniProt P33261)
# Assay: blockers of cytochrome P450 2C19 activity – biochemical, luminescence, ADME assay, primary screen (AID 778);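 further: plate controls were negative control wells for no effect and 2.5 mM tranylcypromine positive control for full effect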
# Details: CYP2C19 Supersomes, luciferin-H EGE luminescence, 30 min; at 5 µM; active compounds read high
# Sequence of Cytochrome P450 2C19 (Homo sapiens) (P33261 whole entry, looked up): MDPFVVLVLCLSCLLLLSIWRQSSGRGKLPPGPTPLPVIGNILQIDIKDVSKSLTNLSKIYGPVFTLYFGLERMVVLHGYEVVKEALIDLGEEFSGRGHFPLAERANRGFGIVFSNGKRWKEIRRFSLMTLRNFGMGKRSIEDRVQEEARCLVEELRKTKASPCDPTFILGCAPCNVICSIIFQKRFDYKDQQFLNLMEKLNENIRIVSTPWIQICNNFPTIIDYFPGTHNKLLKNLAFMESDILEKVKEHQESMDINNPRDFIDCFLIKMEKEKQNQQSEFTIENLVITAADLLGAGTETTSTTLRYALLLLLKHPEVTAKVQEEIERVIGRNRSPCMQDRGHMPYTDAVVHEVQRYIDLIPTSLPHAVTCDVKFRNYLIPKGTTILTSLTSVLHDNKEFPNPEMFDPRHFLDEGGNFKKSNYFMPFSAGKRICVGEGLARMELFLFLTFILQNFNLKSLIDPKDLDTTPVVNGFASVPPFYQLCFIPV
row,SMILES,inhibition
1,CC(=O)NCCc1ccc(S(=O)(=O)N(C)C2CCS(=O)(=O)C2)cc1 (stereo not given),-2.2% (inactive)
2,Cc1ccc(N2C(=O)C(Cc3ccccc3)NC2=S)cc1 (stereo not given),39.4% (inactive)
3,CCOc1ccc(-c2cn(S(=O)(=O)c3cccc4nsnc34)nc2N)cc1,3.8% (inactive)
4,CCOC(=O)c1nnn(-c2nc(OC)nc(N(C)C)n2)c1-c1ccccc1,27.7% (inactive)
5,CC(C)C(NC(=O)c1cccc(S(=O)(=O)N2CCOCC2)c1)C(=O)NCCc1ccccn1 (stereo not given),-13.9% (inactive)
6,COc1ccc(C(=O)N2CCc3cc(OC)c(OC)cc3C2c2cccc([N+](=O)[O-])c2)cc1 (stereo not given),53.7% (active)
7,CCCNC(=O)NCc1ccc(N2CCCC2=O)cc1,3.6% (inactive)
8,COc1ccc(OC)c(C2N(c3ccccn3)C(=O)C3CCCN32)c1 (stereo not given),-2.4% (inactive)
9,Cc1ccc(C2(c3ccc(C)cc3)NC(=O)N(Cc3c(C)noc3C)C2=O)cc1,14.6% (inactive)
10,O=c1c(F)cn(C2CCCO2)c(=O)n1Cc1ccccc1Cl (stereo not given),36.8% (inactive)
11,CCOC(=O)C1Cn2c(nc3c(c2=O)C(C)(CC)Cc2ccccc2-3)S1 (stereo not given),97.8% (active)
12,Cn1c(SCC(=O)C(C)(C)C)nnc1-c1ccccn1,33.5% (inactive)
13,CCOC(=O)c1ccc(NC(=O)Cn2nnc(-c3ccc(C)cc3)n2)cc1,8.5% (inactive)
14,O=C(C1CCN(S(=O)(=O)Cc2ccccc2)CC1)N1CCCc2ccccc21,61.9% (active)
15,CCCCOc1ccc(NC(=O)CSCC(=O)OCC)cc1,14.3% (inactive)
16,CC(C)(C)Cc1nnc(NC(=O)c2cc(-c3ccccc3)nc3ccccc23)s1,11.9% (inactive)
17,CCCOc1ccc(-c2nc(N)n[nH]2)cc1,5.8% (inactive)
18,CC(C)c1ccc(/C=C/C(=O)NNC(=O)c2cccnc2)cc1,1.1% (inactive)
19,Cc1ccc2oc(=O)c3cnn(CC(=O)N4CCCCCC4)c3c2c1,-5.2% (inactive)
20,CS(=O)(=O)NCc1ccc(C(=O)NCc2ccccc2)cc1,-8.4% (inactive)
21,FC(F)(F)c1nnc2ccc(N3CCN(c4ccccc4)CC3)nn12,27.9% (inactive)
22,O=S(=O)(Nc1ccc2nc(-c3ccco3)[nH]c2c1)c1ccccc1,92.4% (active)
23,O=C(Oc1ccc(-c2nc(-c3ccccn3)no2)cc1)c1ccccc1,99.5% (active)
24,Cc1cc(C)cc(NS(=O)(=O)c2ccc(Oc3ncc(C(F)(F)F)cc3Cl)cc2)c1,9.5% (inactive)
25,CCCC(=O)Nc1ccc(C(=O)NCCCn2ccnc2)cc1,52.2% (active)

row,SMILES,inhibition
1,CCOc1ccc(C(=O)Nc2ccncc2)cc1,97.9% (active)
2,Cc1ccc2nc(SC(C)C(=O)NCc3ccco3)[nH]c2c1 (stereo not given),19.9% (inactive)
3,COc1ccc(N2CCN(C(=O)CSc3ncnc4c3cnn4-c3ccc(OC)cc3)CC2)cc1,5.1% (inactive)
4,Cc1noc(NS(=O)(=O)c2ccc(N/C=C/C(=O)c3ccccc3)cc2)c1C,-5.7% (inactive)
5,CCOC(=O)C1=C(C)NC(C)=C(C(=O)OCC)C1C1=COCCO1,88.8% (active)
6,Cc1ccnc(NC(=O)c2ccc(NC(=O)c3ccco3)cc2)c1,13.1% (inactive)
7,Cc1nnc(SCC(=O)NC2CCCC2)s1,19.1% (inactive)
8,CCc1ccc(C(=O)CSc2nnc(C)c(=O)[nH]2)cc1,19.3% (inactive)
9,CCOC(=O)C1=C(O)CSC1=Nc1cccc(Cl)c1,9.1% (inactive)
10,COC(=O)C(C)n1cnc2c(nnn2-c2cccc(Cl)c2)c1=O (stereo not given),24.7% (inactive)
11,CC1Cc2cc(/C(O)=C3\C(=O)C(=O)N(CCN4CCOCC4)C3c3ccccc3F)ccc2O1 (stereo not given),-2.6% (inactive)
12,CC1(C)C/C(=C(/C#N)C(N)=O)CCO1,-16.7% (inactive)
13,CCOc1ccc(CNC(=O)C2CCC(=O)N2C2CCCC2)cc1OC (stereo not given),-0.1% (inactive)
14,Cc1nc2cc(NC(=O)CSc3nc4c(C)cccc4cc3C#N)ccc2s1,6.7% (inactive)
15,COc1cc(C(=O)N(Cc2ccc(N(C)C)cc2)C2CCS(=O)(=O)C2)cc(OC)c1OC (stereo not given),19% (inactive)
16,Cc1ncc(CC(=O)n2cc(C(=O)c3cc(Cl)ccc3O)cn2)s1,61% (active)
17,Cc1cc(NC(=O)CN2CCC(O)(c3cccc(F)c3)CC2)no1,34.5% (inactive)
18,COCCN1C(=O)c2oc3c(C)cc(C)cc3c(=O)c2C1c1cccc(O)c1 (stereo not given),70.6% (active)
19,COc1ccc(-c2cn(-c3ccc(C)cc3)c(=O)n2CC(=O)Nc2ccc(OC)c(OC)c2)cc1,16.2% (inactive)
20,CCCC(=O)Nc1cccc(-c2cn3ccsc3n2)c1,-11.8% (inactive)
21,COc1ccc(CCN2C(=O)c3[nH]nc(-c4ccccc4O)c3C2c2ccc(C)cc2)cc1OC (stereo not given),21.1% (inactive)
22,Cc1ccc(C(=O)COc2cccc(NC(=O)c3ccco3)c2)cc1,32.7% (inactive)
23,CCOC(=O)C1CCCN(C(=O)c2ccc(CS(=O)(=O)c3ccc(Br)cc3)o2)C1 (stereo not given),34.7% (inactive)
24,CCOC(=O)CSc1nncc2ccc(OC)c(OC)c12,11.3% (inactive)
25,Cc1cc(C)c(OCC(=O)N/N=C/c2ccco2)c(C)c1,41.2% (inactive)

row,SMILES,inhibition
1,COC(=O)c1[nH]c2ccc(Br)cc2c1NC(=O)Oc1ccccc1,7.3% (inactive)
2,NC(=O)CSc1oc(-c2cccs2)nc1S(=O)(=O)c1ccccc1,79.2% (active)
3,CCOc1ccc2nc(NCCNS(=O)(=O)c3ccccc3)c(C#N)cc2c1,24.6% (inactive)
4,CC1(C)Cc2c(sc3nc(SCC(=O)NCc4ccccc4)n(-c4ccccc4)c(=O)c23)CS1,1.8% (inactive)
5,Cc1ccccc1C(OCC(O)CN1CCCCC1CCO)c1ccccc1 (stereo not given),18% (inactive)
6,CC12CN(Cc3ccccc3)CC(C)(CN(Cc3ccccc3)C1)C2=NO,15.1% (inactive)
7,Cc1ccc(-n2nc(-c3ccco3)cc2C(=O)NCc2cccnc2)cc1,16.2% (inactive)
8,O=C(COc1ccc(Cl)cc1)NCCC1=CCCCC1,26.8% (inactive)
9,O=C(CN(c1ccc2c(c1)OCCO2)S(=O)(=O)c1ccccc1)Nc1ccc2c(c1)OCO2,26.7% (inactive)
10,COc1ccc(C(=O)N(Cc2ccc(N(C)C)cc2)C2CCS(=O)(=O)C2)cc1 (stereo not given),8.9% (inactive)
11,N#Cc1nc(Cc2ccccc2)oc1NCCc1ccccc1,64.7% (active)
12,COc1ccc2oc(=O)c(C(=O)N3CCN(c4ccccc4F)CC3)cc2c1,9.7% (inactive)
13,COc1ccc(CCN2CNc3c(c(=O)n(C)c(=O)n3C)C2)cc1OC,-22.1% (inactive)
14,Cc1ccc2[nH]c3c(=O)n(Cc4ccccn4)cnc3c2c1,-0.8% (inactive)
15,Cc1ccc(NC(=O)CSc2nnc(-c3cnccn3)n2Cc2ccco2)cc1C,5.5% (inactive)
16,O=C(Nc1ccccc1)c1nnsc1S(=O)(=O)c1ccc(Cl)cc1,19.5% (inactive)
17,CCOC(=O)/C(C#N)=C/c1ccc(OCC(=O)Nc2ccccc2)c(OC)c1,4.1% (inactive)
18,COc1ccccc1C(=O)C(O)c1ccccc1OC (stereo not given),55.8% (active)
19,CCOc1ccc(C(=O)NC2CCN(S(=O)(=O)CC)CC2)cc1,9.1% (inactive)
20,COc1ccc(-n2cnc3cc(NCc4ccco4)ccc32)cc1,42.6% (inactive)
21,O=C(Nn1cc(C(=O)N2CCN(c3ccccc3F)CC2)c2ccccc2c1=O)c1cnccn1,9.8% (inactive)
22,O=C(O)COc1nsnc1N1CCOCC1,-5.8% (inactive)
23,CN1/C(=C\C(=O)c2oc3ccccc3c2N)C(C)(C)c2ccccc21,47.9% (inactive)
24,COCc1[nH][nH]c(=O)c1C=Nc1ccc(F)cc1F,-10.3% (inactive)
25,O=C(c1cccc(N2CCCC2=O)c1)N1CCOCC1,-8.7% (inactive)

row,SMILES,inhibition
1,COc1ccccc1CNS(=O)(=O)c1ccc(C)cc1,92.5% (active)
2,CC1CCc2c(sc(NC(=O)c3ccc(Cn4cc(Br)cn4)o3)c2C(N)=O)C1 (stereo not given),28.9% (inactive)
3,C[C@H](NC(=O)OC(C)(C)C)c1nnc(SCC(N)=O)o1,49.9% (inactive)
4,CCOC(=O)c1sc(NC(=O)CSc2nnc(-c3ccco3)o2)c(C(=O)OCC)c1C,25.2% (inactive)
5,C=CCSc1nc(Cc2ccc(Cl)cc2)nc2ccccc12,0% (inactive)
6,CC(=O)Nc1ccc(S(=O)(=O)Nc2cccc(NC(=O)C(C)(C)C)c2)cc1,32.2% (inactive)
7,Cc1ccc(C)c(NC(=O)C2Cc3ccccc3CN2C(=O)OCc2ccccc2)c1 (stereo not given),62.3% (active)
8,c1cc(-n2cnnn2)ccc1NC1=NCCC1,-15.7% (inactive)
9,Cc1nc2ccccc2c(-c2ccccc2)c1C(=O)c1ccccc1,12% (inactive)
10,CC1CCCC(C)N1C(=O)CN1CCN(c2nc(-c3ccc(F)cc3)cs2)CC1 (stereo not given),7.4% (inactive)
11,CCn1c(O)c(N=NC2=NC(=O)CS2)c2cc(C)ccc21,14.8% (inactive)
12,O=S1(=O)CCN2C(=N1)SC1=C2CCN(Cc2ccccc2)C1,48.1% (inactive)
13,O=C(Nc1ccc(Cl)cn1)c1cnn2cccnc12,0.1% (inactive)
14,CCN(Cc1ccccc1)C(=O)CSc1nc(C)cc2c1C(=O)OC2,72.3% (active)
15,O=C(CN1CCOCC1)Nc1cc(Cl)ccc1Cl,48.8% (inactive)
16,O=C(Nc1ncc2c(n1)CC(c1ccco1)CC2=O)c1ccc(Cl)cc1 (stereo not given),28.4% (inactive)
17,c1ccc2c(NCC3CCCO3)nc(-c3ccncc3)nc2c1 (stereo not given),94.5% (active)
18,CC(=O)Nc1cccc(-c2cnc3ccccc3n2)c1,14.9% (inactive)
19,O=C(CSc1ccc(/C=N/NC(=O)c2cccc(F)c2)o1)Nc1ccccc1,17.1% (inactive)
20,COC(=O)c1ccc(NC(=O)CSc2nnc(CNc3ccc(OC)cc3)n2C)cc1,29.7% (inactive)
21,CC(=O)c1c(N2CCOCC2)nc(=S)n(-c2cc(C)ccc2C)c1C,-10.5% (inactive)
22,O=C(CSc1nnc(-c2ccco2)o1)NCC(=O)c1ccccc1,0.5% (inactive)
23,O=C(CSC1=NCCS1)Nc1nc(-c2ccccc2)cs1,22% (inactive)
24,C=CCOC(=O)C1=C(C)NC(C)=C(C(=O)OCC=C)C1c1cccs1,77% (active)
25,COc1ccc(C)cc1NC(=O)CCS(=O)(=O)c1cccc2nonc12,82.1% (active)

# Source: PubChem BioAssay AID778 (Sanford-Burnham Center for Chemical Genomics, 2007)
